An excerpt weighted towards active compounds, which were near 4.9% of everything screened.
PP1 inh = blocks human PP1-alpha phosphatase, a PP5 counter-screen; P62136; purified PP1alpha, OMFP fluorescence; inhibition, % at 6.7 µM; 320,000 compounds, 0.9% hits; AID 2235;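 active = inhibition above the mean inhibition of all tested compounds plus 3 SD, computed separately for each screening campaign, cut at about 15% in these data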
Mdm2-MdmX inh = disrupts the human Mdm2-MdmX interaction. O15151+Q00987. SaOS-2 split-luciferase Mdm2/MdmX complementation, luminescence. inhibition, % at 8 µM. 330,000 compounds, 3% hits. AID 485346;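 active = inhibition of at least 50% at 8 µM in the primary screen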
Calb FLC = affects C. albicans growth with fluconazole; C. albicans CaCi-2 (fluconazole-resistant clinical isolate) + fluconazole, Alamar Blue growth, 48 h; 300,000 compounds, 0.57% hits; growth inhibition, % (test concentration not listed);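 active = growth inhibition above about 58% in most replicates, limit read from the data, passing the limit was not always enough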;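 also: all wells also contain fluconazole at 8 µg/ml as a sub-toxic cotreatment; 0% = median of DMSO wells and 100% = median of geldanamycin control wells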
CSC inhib = blocks cancer stem cells | AID 2717 | cancer stem cell-like cells viability, luminescence | inhibition, % at 7.5 µM | 300,000 compounds, 1.1% hits; in the data active = inhibition above about 75%; tested in HMLE shEcad cells
PP5 inh = blocks human protein phosphatase 5 activity | purified PP5c, OMFP substrate fluorescence | inhibition, % at 6.7 µM | 320,000 compounds, 0.18% hits | AID 1987;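 active = inhibition above the campaign's mean inhibition across all tested compounds plus 3 SD, cut at about 9.5% in these data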;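 also: 0% = DMSO only and 100% = 100 µM cantharidin control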
Beta apoptosis = beta cell apoptosis inhibition; AID 435005; 300,000 compounds, 0.8% hits; protection from apoptosis, % (concentration not given with the values); INS-1E cytokine-induced death, ATP luminescence, 48 h; percent of positive-control rescue, neutral wells zero;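 active = Every replicate reaches about 75%, or at least half do and their mean reaches it too, limit read from the data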;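 also: 0% = cytokine-treated negative control wells and 100% = positive control rescue; higher means more ATP so stronger rescue from cytokine killing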
Numbers without * were called inactive.

Screening O=S(=O)(NCCN1CCOCC1)c1cccc(C(F)(F)F)c1 returned PP1 inh 0, Mdm2-MdmX inh 15, Calb FLC 9, CSC inhib 30, PP5 inh 0 and Beta apoptosis -6.
Cc1cccc(NC(=O)c2ccc([N+](=O)[O-])s2)c1C was read as PP1 inh 0, Mdm2-MdmX inh 23, Calb FLC 31, CSC inhib 49, PP5 inh 3 and Beta apoptosis 105*.
CCOC(=O)C1CCCN(S(=O)(=O)c2ccc(S(=O)(=O)N(CC)CC)cc2)C1 (configuration not stated) was read as PP1 inh 4, Mdm2-MdmX inh -8, Calb FLC -28, PP5 inh 2 and Beta apoptosis 110*.
Cc1ccc(C(c2nnnn2C(C)(C)C)N(Cc2ccco2)Cc2cccs2)cc1 (configuration not stated) was read as PP1 inh 5, Mdm2-MdmX inh 35, Calb FLC 2, CSC inhib 2, PP5 inh 7 and Beta apoptosis 7.
For Cc1ccc(O)c(-c2cc(-c3cccc(Br)c3)n[nH]2)c1 the results were PP1 inh 8, Mdm2-MdmX inh 41, Calb FLC 99*, CSC inhib 12, PP5 inh 1 and Beta apoptosis 14.
For C/C(=N\NC(=O)c1ccccc1NC(=O)c1ccc(Cl)cc1)c1ccncc1 the results were PP1 inh -2, Mdm2-MdmX inh -117, Calb FLC 2, CSC inhib 136*, PP5 inh 1 and Beta apoptosis 102*.
Screening Cc1nc2ccccc2c(C)c1CC(=O)N(C)CC(=O)Nc1cccc(F)c1 returned PP1 inh -1, Mdm2-MdmX inh 0, Calb FLC 7, CSC inhib -17 and PP5 inh 0.
For N/C(=N\OC(=O)c1ccc2ccccc2c1)c1ccncc1 the results were PP1 inh 2, Mdm2-MdmX inh -125, Calb FLC 15, CSC inhib -1, PP5 inh 0 and Beta apoptosis -7.
COc1cc(OC)cc(C(=O)Nc2ccc(Nc3ccccc3)cc2)c1 was read as PP1 inh -2, Mdm2-MdmX inh -3, Calb FLC -5, CSC inhib 88*, PP5 inh 2 and Beta apoptosis 21.
For Cc1cc(C)n(-c2nc(NCCCO)c3c4c(sc3n2)CCCC4)n1 the results were PP1 inh -5, Mdm2-MdmX inh 20, Calb FLC -9, CSC inhib 20, PP5 inh -4 and Beta apoptosis 81*.
For O=[N+]([O-])c1ccc(-c2cnc[nH]2)cc1 the results were PP1 inh 0, Mdm2-MdmX inh -17, Calb FLC 4, CSC inhib -5, PP5 inh -2 and Beta apoptosis -3.
`C/C(=N\NC(=O)c1c(-c2ccccc2Cl)noc1C)c1cccc(NC(=O)C(C)C)c1` gave PP1 inh -2, Mdm2-MdmX inh 11, Calb FLC -11, CSC inhib -8, PP5 inh 1 and Beta apoptosis -1.
Screening CC1(C)CCC[C@]2(C)[C@H]3Cc4cc(O)ccc4O[C@]3(C)CC[C@@H]12 returned Mdm2-MdmX inh 23, CSC inhib 130* and Beta apoptosis 10.
For COc1ccc(C(=O)N(CN2CCCC2=O)c2ccc(C)cc2)cc1 the results were PP1 inh -1, Mdm2-MdmX inh 22, Calb FLC 103*, CSC inhib -15, PP5 inh -1 and Beta apoptosis -1.
For CCn1c(=O)n(CC(=O)Nc2ccc(F)cc2)c(=O)c2ccccc21 the results were PP1 inh -2, Mdm2-MdmX inh 20, Calb FLC -23, CSC inhib -13, PP5 inh 3 and Beta apoptosis -3.
`S=C1NC[C@H](CC2CCCCC2)N1CCCCC1CCCCC1` gave PP1 inh 0, Mdm2-MdmX inh 22, Calb FLC -5, CSC inhib -27, PP5 inh 3 and Beta apoptosis 3.
`O=C(CSc1nnc(-c2ccccc2O)n1Cc1ccccc1)NNC(=O)c1ccccc1O` gave PP1 inh -1, Mdm2-MdmX inh 32, Calb FLC inconclusive, CSC inhib 133*, PP5 inh 3 and Beta apoptosis -2.
